# Laboratory results reported in ChEMBL document CHEMBL1157539, “Thousands of chemical starting points for antimalarial lead identification” (Nature, 2010).
# Test system: Plasmodium falciparum
# Experiment: GSK_TCMDC: Inhibition of Plasmodium falciparum 3D7 in whole red blood cells, using parasite LDH activity as an index of growth. Test compounds present at 2uM
# Assay type: functional
row,SMILES,Inhibition [%]
1,CC(C)(C)c1ccc(S(=O)(=O)Nc2ccccc2Cn2nc(N3CCNCC3)ccc2=O)cc1.O=C(O)C(F)(F)F,98
2,COc1ccc(NCCCNc2ccnc3ccccc23)cc1,88
3,CCOc1ccc2c(=NN=Cc3ccc(F)cc3)cc(C)[nH]c2c1,100
4,O=C(NCC1CCN(CC2CCCCC2)C1)c1cc(-c2cccc(Cl)c2)cs1.O=C(O)C(F)(F)F (stereo not drawn),85
5,O=C(/C=C/c1ccc(Cl)c(Cl)c1)NCCCCCN1CCN(C(=O)Nc2ccc(OC(F)F)cc2)CC1,99
6,COc1cc2nc(-c3ccccc3)nc(N3CCN(CC(=O)N4CCCC4)CC3)c2cc1OC,84
7,O=C(NCCN1CCCCC1)c1ccc(CNC(=O)c2ccc(O)c(-c3ccc(Cl)c(Cl)c3)c2)cc1,93
8,CNc1ccc(CNCc2ccc(-c3ccc(-c4nc5cc(C(F)(F)F)ccc5[nH]4)s3)cc2)cc1.O=C(O)C(F)(F)F,100
9,Clc1ccc(Nc2nc(Nc3ccc(Cl)c(Cl)c3)nc(Sc3nc4ccccc4[nH]3)n2)cc1Cl,99
10,O=C(O)C(F)(F)F.c1ccc(C2CCN(Cc3ccc(-c4c[nH]c5nc(NC6CCCC6)ncc45)cc3)CC2)cc1,82
11,O=c1c(Br)ccccc1Br,94
12,CCCN(CCC)CCCNc1ccc(C(=O)Nc2ccc(OCC)cc2)cc1[N+](=O)[O-],89
13,Cc1cc2nc(-c3ccc(/C=C/C(=O)NCCCc4ccccc4)cc3)[nH]c2cc1C,96
14,Cc1[nH]c(C)c(-c2ccc(CCc3ccc(F)cc3F)cc2)c(=O)c1Cl,98
15,Nc1ncc(-c2ccccc2)cc1-c1cccc2ncccc12.O=C(O)C(F)(F)F,97
16,CCN(CC)CCN(Cc1ccc(-c2ccc(C(F)(F)F)cc2)cc1)C(=O)Cn1c(CCc2cccc(C#N)c2)nc(=O)c2ccccc21.O=C(O)C(O)C(O)C(=O)O,100
17,Cc1cc(NCCC(=O)NCCOc2ccccc2)nc(Nc2ccccc2)n1.O=C(O)C(F)(F)F,94
18,CS(=O)(=O)O.FC(F)(F)COc1ccc2ccccc2c1CCNCCCCNCCc1c(OCC(F)(F)F)ccc2ccccc12,100
19,Cc1noc(C)c1-c1ccc2c(Nc3ccccc3C(C)(C)C)c(C(=O)NCc3cccc4ccccc34)cnc2c1.Cl,96
20,Cc1cc(NC(=O)Nc2ccc(C(C)C)cc2)c2ccccc2n1.Cl,99

row,SMILES,Inhibition [%]
1,COc1ccc2c(NCCc3ccccc3)cc(-c3ccccc3)nc2c1.Cl,98
2,FC(F)(F)c1ccc2[nH]c(-c3ccc(-c4ccc(CN5CCN(c6ccncc6)CC5)cc4)s3)nc2c1.O=C(O)C(F)(F)F,100
3,Cc1ccccc1-c1nc2c(CN3CCC(O)(c4ccccc4)CC3)c(O)ccc2[nH]1,92
4,CC(=O)Nc1cc(C(=O)Nc2cccc(-c3csc(-c4nc5ccccc5[nH]4)c3)c2)ccc1C,94
5,Cl.O=c1cc(NCCCNCc2scc(I)c2I)[nH]c2ccccc12,100
6,CCOc1c(OC)ccc2c1CCN(CCN1CCC(CNC(=O)c3ccc(-c4ccc(C(F)(F)F)cc4)cc3)CC1)C2,100
7,CC1CCCC(NC(=O)CCOc2ccccc2)C1 (stereo not drawn),96
8,O=C(COc1ccc(Cl)c(Cl)c1)NCCCCCN1CCCN(C(=O)Nc2cc(Cl)cc(Cl)c2)CC1.O=C(O)C(F)(F)F,89
9,Oc1ccc(-c2nc(-c3ccc4oc5ccc(-c6[nH]c(-c7ccc(O)cc7)nc6-c6ccccc6)cc5c4c3)c(-c3ccccc3)[nH]2)cc1,84
10,Cc1noc(-c2ccccc2)c1NC(=O)N1CCN(CCCCCCNC(=O)/C=C/c2ccc(Cl)c(Cl)c2)CC1,95
11,CCC/C=C/c1c(CNCCCNc2cc(=O)c3ccccc3[nH]2)sc(CC)c1Br.Cl,88
12,CCCCCCCCc1c(C)nc(C)c(C#N)c1O,97
13,COc1cc2nc(N3CCN(C(=O)c4cccc(I)c4)CC3)nc(N)c2cc1OC,88
14,COc1cc(F)c2ncc(Cl)c(C(O)CN3CCC(NC(=O)c4ccc5c(c4)NC(=O)CS5)CC3)c2c1.Cl (stereo not drawn),98
15,COc1ccc(-c2ccc(NC(=O)c3ccc(Cl)cc3)cc2)cc1CN1CCN(C)CC1.O=C(O)C(F)(F)F,86
16,Cc1nc2nc(N)nc(N)c2c(C)c1Cc1ccccc1.Cl,95
17,CC1CN(Cc2ccccc2)CCN1c1ccc(NC(=O)c2cccs2)cc1.O=C(O)C(F)(F)F (stereo not drawn),96
18,COc1cc(Cc2cnc(N)nc2N)cc(OC)c1OCCNC(=O)[C@@H](N)CCC(=O)O.Cl,96
19,Cc1cc(NCCCOc2ccc(Cl)cc2)nc(NCc2ccccc2)n1.Cl,95

# Test system: Plasmodium falciparum
# Experiment: GSK_TCMDC: Inhibition of Plasmodium falciparum Dd2 in whole red blood cells, using parasite LDH activity as an index of growth. Test compounds present at 2uM
# Assay type: functional
row,SMILES,Inhibition [%]
1,CC(C)(C)c1ccc(S(=O)(=O)Nc2ccccc2Cn2nc(N3CCNCC3)ccc2=O)cc1.O=C(O)C(F)(F)F,97
2,COc1ccc(NCCCNc2ccnc3ccccc23)cc1,17
3,CCOc1ccc2c(=NN=Cc3ccc(F)cc3)cc(C)[nH]c2c1,99
4,O=C(NCC1CCN(CC2CCCCC2)C1)c1cc(-c2cccc(Cl)c2)cs1.O=C(O)C(F)(F)F (stereo not drawn),8
5,O=C(/C=C/c1ccc(Cl)c(Cl)c1)NCCCCCN1CCN(C(=O)Nc2ccc(OC(F)F)cc2)CC1,0
6,COc1cc2nc(-c3ccccc3)nc(N3CCN(CC(=O)N4CCCC4)CC3)c2cc1OC,70
7,O=C(NCCN1CCCCC1)c1ccc(CNC(=O)c2ccc(O)c(-c3ccc(Cl)c(Cl)c3)c2)cc1,68
8,CNc1ccc(CNCc2ccc(-c3ccc(-c4nc5cc(C(F)(F)F)ccc5[nH]4)s3)cc2)cc1.O=C(O)C(F)(F)F,97
9,Clc1ccc(Nc2nc(Nc3ccc(Cl)c(Cl)c3)nc(Sc3nc4ccccc4[nH]3)n2)cc1Cl,100
10,O=C(O)C(F)(F)F.c1ccc(C2CCN(Cc3ccc(-c4c[nH]c5nc(NC6CCCC6)ncc45)cc3)CC2)cc1,9
11,O=c1c(Br)ccccc1Br,41
12,CCCN(CCC)CCCNc1ccc(C(=O)Nc2ccc(OCC)cc2)cc1[N+](=O)[O-],2
13,Cc1cc2nc(-c3ccc(/C=C/C(=O)NCCCc4ccccc4)cc3)[nH]c2cc1C,13
14,Cc1[nH]c(C)c(-c2ccc(CCc3ccc(F)cc3F)cc2)c(=O)c1Cl,97
15,Nc1ncc(-c2ccccc2)cc1-c1cccc2ncccc12.O=C(O)C(F)(F)F,99
16,CCN(CC)CCN(Cc1ccc(-c2ccc(C(F)(F)F)cc2)cc1)C(=O)Cn1c(CCc2cccc(C#N)c2)nc(=O)c2ccccc21.O=C(O)C(O)C(O)C(=O)O,47
17,Cc1cc(NCCC(=O)NCCOc2ccccc2)nc(Nc2ccccc2)n1.O=C(O)C(F)(F)F,55
18,CS(=O)(=O)O.FC(F)(F)COc1ccc2ccccc2c1CCNCCCCNCCc1c(OCC(F)(F)F)ccc2ccccc12,53
19,Cc1noc(C)c1-c1ccc2c(Nc3ccccc3C(C)(C)C)c(C(=O)NCc3cccc4ccccc34)cnc2c1.Cl,64
20,Cc1cc(NC(=O)Nc2ccc(C(C)C)cc2)c2ccccc2n1.Cl,16

row,SMILES,Inhibition [%]
1,COc1ccc2c(NCCc3ccccc3)cc(-c3ccccc3)nc2c1.Cl,1
2,FC(F)(F)c1ccc2[nH]c(-c3ccc(-c4ccc(CN5CCN(c6ccncc6)CC5)cc4)s3)nc2c1.O=C(O)C(F)(F)F,50
3,Cc1ccccc1-c1nc2c(CN3CCC(O)(c4ccccc4)CC3)c(O)ccc2[nH]1,61
4,CC(=O)Nc1cc(C(=O)Nc2cccc(-c3csc(-c4nc5ccccc5[nH]4)c3)c2)ccc1C,66
5,Cl.O=c1cc(NCCCNCc2scc(I)c2I)[nH]c2ccccc12,73
6,CCOc1c(OC)ccc2c1CCN(CCN1CCC(CNC(=O)c3ccc(-c4ccc(C(F)(F)F)cc4)cc3)CC1)C2,21
7,CC1CCCC(NC(=O)CCOc2ccccc2)C1 (stereo not drawn),32
8,O=C(COc1ccc(Cl)c(Cl)c1)NCCCCCN1CCCN(C(=O)Nc2cc(Cl)cc(Cl)c2)CC1.O=C(O)C(F)(F)F,1
9,Oc1ccc(-c2nc(-c3ccc4oc5ccc(-c6[nH]c(-c7ccc(O)cc7)nc6-c6ccccc6)cc5c4c3)c(-c3ccccc3)[nH]2)cc1,71
10,Cc1noc(-c2ccccc2)c1NC(=O)N1CCN(CCCCCCNC(=O)/C=C/c2ccc(Cl)c(Cl)c2)CC1,1
11,CCC/C=C/c1c(CNCCCNc2cc(=O)c3ccccc3[nH]2)sc(CC)c1Br.Cl,71
12,CCCCCCCCc1c(C)nc(C)c(C#N)c1O,96
13,COc1cc2nc(N3CCN(C(=O)c4cccc(I)c4)CC3)nc(N)c2cc1OC,26
14,COc1cc(F)c2ncc(Cl)c(C(O)CN3CCC(NC(=O)c4ccc5c(c4)NC(=O)CS5)CC3)c2c1.Cl (stereo not drawn),68
15,COc1ccc(-c2ccc(NC(=O)c3ccc(Cl)cc3)cc2)cc1CN1CCN(C)CC1.O=C(O)C(F)(F)F,23
16,Cc1nc2nc(N)nc(N)c2c(C)c1Cc1ccccc1.Cl,0
17,CC1CN(Cc2ccccc2)CCN1c1ccc(NC(=O)c2cccs2)cc1.O=C(O)C(F)(F)F (stereo not drawn),96
18,COc1cc(Cc2cnc(N)nc2N)cc(OC)c1OCCNC(=O)[C@@H](N)CCC(=O)O.Cl,0
19,Cc1cc(NCCCOc2ccc(Cl)cc2)nc(NCc2ccccc2)n1.Cl,20
